Screening data from PubChem BioAssay.
Rows were chosen to be rich in hits. Some 3.6% of all compounds tested hit in one or more screens of this group.
BoNT-F LC inh: inhibitors of Botulinum neurotoxin F light chain protease; Multiplex microsphere protease cleavage assay, flow cytometry; inhibition, % at 10 µM; AID 588497; 360,000 compounds, 0.22% hits; in the data active = inhibition above about 35%, passing the limit was not always enough; inconclusive = no clear call, values can overlap the other calls; note: plate controls were buffer without enzyme for full effect and enzyme alone for no effect
Bead autofluor: flagged as autofluorescent in microsphere protease counterscreen. compound autofluorescence counterscreen, microsphere flow cytometry; active compounds read high. 360,000 compounds, 3.1% hits. AID 624483. fluorescence intensity (test concentration not listed); in the data active = fluorescence intensity above about 16000; inconclusive = no clear call, values can overlap the other calls
BoNT-A LC inh2: inhibitors of Botulinum neurotoxin A light chain protease; 360,000 compounds, 0.17% hits; inhibition, % at 10 µM; AID 588499; multiplex microsphere protease substrate cleavage, flow cytometry; note: plate controls were buffer without enzyme for full effect and enzyme alone for no effect
Anthrax LF inh2: blocks Bacillus anthracis lethal factor protease | multiplex microsphere protease cleavage assay, LF | inhibition, % at 10 µM | AID 588501 | P15917 | 360,000 compounds, 0.12% hits; note: plate controls were buffer without enzyme for full effect and enzyme alone for no effect
MazEF act: increases E. coli MazEF RNase cleavage of RNA; 350,000 compounds, 0.32% hits; P0AE70; FAM/BHQ RNA-DNA oligo cleavage fluorescence, 5 h; activation, % at 20 µM; in the data active = activation above about 50%
* marks the source's active call; other numbers are inactive results; ? = inconclusive; . = not tested or not shown. Cut-off read from the data, not from the text of the source, unless noted: active = inhibition above about 30%; inconclusive = no clear call, values can overlap the other calls; inactive = below that.

SMILES	BoNT-F LC inh	Bead autofluor	BoNT-A LC inh2	Anthrax LF inh2	MazEF act
COC(=O)c1c(C(=O)OC)c(-c2ccc(C)cc2)n2c1CCC2	-7	24446*	-5	0	-5
CCOc1ccc(S(=O)(=O)n2cc(-c3ccccc3)c(N)n2)cc1	-4	23986*	-2	-3	16
Cc1nnc(NC(=O)c2ccc(S(=O)(=O)N3CCCCC3)cc2)s1	-8	4002	-1	-5	4
COc1ccccc1Oc1ccc(S(=O)(=O)N2CCCCC2C)cc1 (stereo not given)	-3	3157	-2	4	-10
CCOC(=O)/C=c1\s/c(=C\c2ccc(C(=O)OC)cc2)c(=O)n1CC(=O)Nc1ccccc1	-4	3391	0	-4	-24
COc1ccc(C(=O)Nc2ccccc2C(=O)N(Cc2ccco2)C(C(N)=O)C(C)C)cc1 (stereo not given)	3	22943*	0	-2	-13
CC(C)(C)Cc1nc(-c2ccc(Cl)cc2)no1	-9	21458*	-5	1	-11
COCCNCCCOc1ccc(Cl)cc1Br	1	2530	1	-1	-1
CC(C)CCn1c(=O)c(C(=O)N/N=C/c2cccc(F)c2)c(O)c2ccccc21	-5	2217	0	1	0
CCc1ccc(NC(=O)CCCOc2cc(=O)n(C)c3ccccc23)cc1	-2	3765	0	-4	.
CCOC(=O)C1CCN(c2c(NCCCN(CC)c3ccccc3)c(=O)c2=O)CC1	-1	21430*	?	0	3
COc1ccc2cc(CN(C(=O)Nc3ccccc3)C3CCCC3)c(=O)[nH]c2c1	-6	23679*	-3	-1	0
Nc1c(C(=O)Nc2ccccc2)sc2nc3c(c(-c4ccco4)c12)CCC3	4	3453	6	0	87*
CCOC(=O)c1ccc(Nc2c(CC)c(C)nc3ncnn23)cc1	-2	17060*	-2	-3	4
Cc1cc(/C=N/n2cnnc2)c(C)n1-c1ccc(C(=O)O)cc1	-2	23182*	-2	-2	4
CC1=C(C(=O)N2CCOCC2)CC(CC(=O)NCCc2ccccn2)C(=O)N1CCCN1CCCC1=O (stereo not given)	1	5999	0	4	.
CCCCCC(=O)O/N=C(\C)c1ccn(S(=O)(=O)c2ccccc2)c1	-1	3529	1	-13	-2
c1ccc(CNn2nnnc2-c2ccccc2)cc1	0	19323*	1	1	0
CC(C)(C)c1ccc(C(O)c2ncc(-c3ccc4ccccc4c3)[nH]2)cc1 (stereo not given)	-9	3874	-1	-4	.
Cc1ccc(OC(C)C(=O)N2CCCc3ccccc32)cc1 (stereo not given)	-8	17127*	?	-7	-1
NC(=O)c1cccn1Cc1ccccc1Cl	2	22851*	0	3	1
COc1ccc2cc(C(c3nnnn3C3CCCC3)N3CCCCCC3)c3nnnn3c2c1 (stereo not given)	-19	3818	0	2	0
Cc1cc2c(c(=O)n1Cc1cccnc1)C(c1ccccc1)C(C#N)=C(N)O2 (stereo not given)	-10	3096	1	-10	10
CCc1ccc(NC2=NC(C(=O)NC3CCCCC3)CC(=O)N2)cc1 (stereo not given)	6	20212*	?	-8	-2
CN(C)S(=O)(=O)c1ccc(C(=O)NCCc2ccco2)cc1	5	3085	-3	28	-7
SMILES	BoNT-F LC inh	Bead autofluor	BoNT-A LC inh2	Anthrax LF inh2	MazEF act
COc1ccccc1NC(=O)/C(C#N)=C/C=C/c1ccco1	0	22514*	1	-3	4
COc1ccc(OC(=O)CCCN2C(=O)c3ccccc3C2=O)cc1	-3	24000*	-3	-4	-3
COc1ccc(C2/C(=C(\O)c3ccc4c(c3)CC(C)O4)C(=O)C(=O)N2Cc2cccnc2)c(OC)c1 (stereo not given)	0	6433	-1	2	6
COc1ccc(-n2c(/C=C/c3ccc(O)c(OC)c3)nc3ccccc3c2=O)cc1	36*	2862	2	-1	-31
CCCCn1nc(C(=O)N2CCN(S(=O)(=O)c3ccccc3)CC2)c2ccccc2c1=O	12	3749	6	-2	2
COc1cccc(C(C)(O)c2nc(-c3cc4ccccc4o3)cs2)c1 (stereo not given)	-4	3818	0	-6	.
CN1C=CC2=C(C#N)C(N)C(C#N)(C#N)[C@H](c3ccccc3)[C@H]2C1 (stereo not given in full)	0	16327*	0	0	12
Nc1c(-c2ccccc2)cnn1-c1cccc([N+](=O)[O-])c1	-1	17591*	-2	-5	-1
